Results taken from PubChem BioAssay AID1946 (Johns Hopkins Ion Channel Center, 2009).
The whole screen tested about 2,400 compounds, of which about 180 (7.5%) were called active. The sample holds actives, similar compounds and a random draw of the others, so the mix is not that of the screen.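 How the source made its calls: active means readout below zero, meaning a drop past 3 SD under the dofetilide-free negative control mean; inactive means the rest.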

molecular target: Potassium voltage-gated channel subfamily KQT member 2 (Rattus norvegicus) (UniProt O88943); assay: KCNQ2 blockade in CHO cells – cell-based, FluxOR thallium flux, counter-screen for hERG block protector project, confirmation (AID 1946); details: FluxOR thallium flux fluorescence, at 10 µM, active compounds read low, zero marks the 3-SD hit cutoff
Sequence (O88943 whole entry, looked up): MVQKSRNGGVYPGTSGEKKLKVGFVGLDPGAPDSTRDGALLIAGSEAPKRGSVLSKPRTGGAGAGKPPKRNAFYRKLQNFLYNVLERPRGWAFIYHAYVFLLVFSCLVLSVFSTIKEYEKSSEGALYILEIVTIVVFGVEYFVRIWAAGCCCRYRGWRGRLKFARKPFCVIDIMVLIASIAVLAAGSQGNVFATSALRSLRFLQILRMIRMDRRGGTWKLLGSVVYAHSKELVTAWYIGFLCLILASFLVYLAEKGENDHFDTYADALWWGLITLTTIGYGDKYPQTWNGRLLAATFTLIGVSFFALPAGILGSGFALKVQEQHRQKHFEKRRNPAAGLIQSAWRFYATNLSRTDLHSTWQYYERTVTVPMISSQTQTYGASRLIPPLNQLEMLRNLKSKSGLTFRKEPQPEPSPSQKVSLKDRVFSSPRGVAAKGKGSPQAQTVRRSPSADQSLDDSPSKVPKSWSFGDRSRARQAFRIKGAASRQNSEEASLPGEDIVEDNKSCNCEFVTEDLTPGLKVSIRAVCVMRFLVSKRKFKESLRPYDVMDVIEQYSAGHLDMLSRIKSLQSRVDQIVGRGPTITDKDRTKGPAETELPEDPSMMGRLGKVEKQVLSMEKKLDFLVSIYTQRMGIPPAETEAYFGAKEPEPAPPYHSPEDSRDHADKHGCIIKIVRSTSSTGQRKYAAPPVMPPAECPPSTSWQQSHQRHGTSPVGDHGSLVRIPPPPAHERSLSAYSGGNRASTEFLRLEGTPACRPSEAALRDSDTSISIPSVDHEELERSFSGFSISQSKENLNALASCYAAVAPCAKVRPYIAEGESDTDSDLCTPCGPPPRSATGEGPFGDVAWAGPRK

Q: `Cc1cccnc1NC(=O)c1csnn1` was tested. Which activity change vs negative control did it give?
A: 14.2% (inactive)

Q: `O=C(NC(=S)Nc1ccccc1)c1cccs1` was tested. Which activity change vs negative control did it give?
A: 17.9% (inactive)

Q: How did the activity change vs negative control turn out when `Cc1nc2ccc(C(=O)O)cc2[nH]1` was run?
A: 11.1% (inactive)

Q: How did the activity change vs negative control turn out when `Cc1cc(-c2nnc(SCC(=O)Nc3ccc(C(F)(F)F)cc3)n2C)no1` was run?
A: 8.3% (inactive)

Q: Which activity change vs negative control does the source give for `CCCn1c(SCC(=O)N2CCN(C(C)=O)CC2)nc2sc3c(c2c1=O)CCC3` here?
A: 51.5% (inactive)

Q: With `CCOC(=O)C1=C(c2ccccc2)NC(=O)NC1c1ccc(O)c(Cl)c1` (stereo not drawn) as the compound, how does the activity change vs negative control read?
A: 23.1% (inactive)

Q: Which activity change vs negative control does the source give for `Cc1cc([N+](=O)[O-])c(C)cc1-c1ccc(/C=N/NC(=O)Cn2nnnc2N)o1` here?
A: 19.5% (inactive)

Q: For `O=C(O)Cn1cc(CN2CCOCC2)c2ccccc21`, which activity change vs negative control is on record?
A: 2.7% (inactive)

Q: How did the activity change vs negative control turn out when `COc1ccccc1C1C(C(=O)c2ccc(C)o2)=C(O)C(=O)N1c1cc(C)on1` (stereo not drawn) was run?
A: 14.4% (inactive)

Q: With `Cc1cc(-c2csc3nc[nH]c(=S)c23)cc(C)c1C` as the compound, how does the activity change vs negative control read?
A: 55.1% (inactive)

Q: `Cc1ccc2cc(CN(CCCN(C)C)C(=S)NCc3ccccc3)c(=O)[nH]c2c1C` was tested. Which activity change vs negative control did it give?
A: -0.3% (active)

Q: With `COc1ccc(OCC(=O)NNC(=O)C(=O)Nc2cc(OC)ccc2OC)cc1` as the compound, how does the activity change vs negative control read?
A: 38.9% (inactive)

Q: `Cc1cccc(OCC(=O)NC2CCCc3ccccc32)c1C` (stereo not drawn) was tested. Which activity change vs negative control did it give?
A: -10.6% (active)

Q: `CCOC(=O)C1CCCN(C(=S)NC(=O)/C=C/c2ccc(F)cc2)C1` (stereo not drawn) was tested. Which activity change vs negative control did it give?
A: 1.2% (inactive)

Q: With `CCc1ccc(C(C)NC(=O)C2CCCC2)cc1` (stereo not drawn) as the compound, how does the activity change vs negative control read?
A: 42.6% (inactive)

Q: With `CCn1cc(C(=O)NCCN(C)C)c(=O)c2cc(F)c(N3CCN(C)CC3)cc21` as the compound, how does the activity change vs negative control read?
A: -0.9% (active)

Q: How did the activity change vs negative control turn out when `COc1ccc(-c2c(C)c3ccc(OCC(C)=O)cc3oc2=O)cc1` was run?
A: 4.2% (inactive)

Q: `COC(=O)c1ccc(C2C(C#N)=C(N)Oc3cc(O)ccc32)cc1` (stereo not drawn) was tested. Which activity change vs negative control did it give?
A: 12.7% (inactive)

Q: For `CCNC(=O)C/C(C)=N/NC(=O)C(=O)Nc1ccc(CC)cc1`, which activity change vs negative control is on record?
A: 26.8% (inactive)

Q: How did the activity change vs negative control turn out when `Cc1cccc(/C=N/NC(=O)c2cc(Br)ccc2O)n1` was run?
A: 23.8% (inactive)

Q: `Nc1nnc(SCC(=O)OCc2ccc(F)cc2)s1` was tested. Which activity change vs negative control did it give?
A: -2.1% (active)

Q: With `O=C(CCSc1ccc(Br)cc1)c1ccc(O)cc1` as the compound, how does the activity change vs negative control read?
A: 8.7% (inactive)

Q: How did the activity change vs negative control turn out when `Cc1ccc(CNC(=O)c2ccc(CNc3c(N4CCCC4)c(=O)c3=O)cc2)cc1` was run?
A: -1.7% (active)

Q: `Cc1[nH]n(-c2cccc3ccccc23)c(=O)c1/C=N/c1sc2c(c1C#N)CCC2` was tested. Which activity change vs negative control did it give?
A: 23.1% (inactive)

Q: With `COc1cccc(C=NCCCN=Cc2cccc(OC)c2O)c1O` as the compound, how does the activity change vs negative control read?
A: 37.4% (inactive)

Q: For `Cc1cccc(NC(=O)CN2C(=O)S/C(=C\c3ccc(-c4cccc(C(=O)O)c4C)o3)C2=O)c1`, which activity change vs negative control is on record?
A: -0.8% (active)

Q: Which activity change vs negative control does the source give for `Cc1nc(NCc2cccnc2)c2c3c(sc2n1)CC(C)CC3` (stereo not drawn) here?
A: 49.7% (inactive)

Q: How did the activity change vs negative control turn out when `O=C(NC(=S)Nc1cccc(C(F)(F)F)c1)c1csnn1` was run?
A: 138% (inactive)

Q: For `COc1ccccc1C(=O)NNC(=O)C(=O)Nc1ccc(C)c(Cl)c1`, which activity change vs negative control is on record?
A: 148% (inactive)

Q: Which activity change vs negative control does the source give for `COc1ccc(OC(=O)Cc2cccc3ccccc23)cc1` here?
A: 15.2% (inactive)

Q: With `Cc1ccc(Cl)cc1NC(=O)COC(=O)c1ccccc1O` as the compound, how does the activity change vs negative control read?
A: 6.8% (inactive)

Q: How did the activity change vs negative control turn out when `Cc1onc(-c2ccccc2)c1C(=O)NC(=S)Nc1sc2c(c1C#N)CCCC2` was run?
A: 10.5% (inactive)

Q: With `CCOc1ccc(-n2cnc3sc(C)c(C)c3c2=O)cc1` as the compound, how does the activity change vs negative control read?
A: 3% (inactive)

Q: For `Cc1nc(-c2ccccc2)cn(O)c1=O`, which activity change vs negative control is on record?
A: 20.4% (inactive)

Q: Which activity change vs negative control does the source give for `O=C(Nc1nc(=S)ss1)c1ccc(Cl)cc1Cl` here?
A: 122% (inactive)

Q: For `Cn1nnnc1SCC(=O)Nc1ccccn1`, which activity change vs negative control is on record?
A: 8.7% (inactive)

Q: How did the activity change vs negative control turn out when `NC(=O)c1nsc(C(=O)N(CC(=O)NCc2ccccc2)c2ccc(F)cc2)c1N` was run?
A: -0.6% (active)

Q: For `O=c1ccc(N=Nc2ccccc2)ccc1O`, which activity change vs negative control is on record?
A: 109% (inactive)

Q: `O=c1c(-c2ccccc2)nc(-c2ccccc2)cn1O` was tested. Which activity change vs negative control did it give?
A: 88.1% (inactive)

Q: For `O=C(CCc1ccccc1)Nc1nccs1`, which activity change vs negative control is on record?
A: 4.5% (inactive)

Q: With `O=c1c2ccc(Cl)cc2[nH]c(=S)n1CCC1=CCCCC1` as the compound, how does the activity change vs negative control read?
A: 32.4% (inactive)

Q: `CCN(CC)c1ccc(/C=c2\sc3nnc(-c4ccccc4Cl)n3c2=O)cc1` was tested. Which activity change vs negative control did it give?
A: -3.9% (active)

Q: Which activity change vs negative control does the source give for `CCOc1ccccc1C(=O)NC1CC2CCCC(C1)N2Cc1nnnn1Cc1ccco1` (stereo not drawn) here?
A: -2.8% (active)

Q: `CCOC(=O)c1sc2nc(C)nc(SCC(=O)N(C)C3CCS(=O)(=O)C3)c2c1C` (stereo not drawn) was tested. Which activity change vs negative control did it give?
A: 20.9% (inactive)

Q: With `COc1ccccc1NC(=S)NC(=O)c1ccc(-c2ccc(Cl)cc2)o1` as the compound, how does the activity change vs negative control read?
A: 16.7% (inactive)

Q: With `Cc1ccc(-c2csc3nc[nH]c(=S)c23)cc1` as the compound, how does the activity change vs negative control read?
A: 62.4% (inactive)

Q: `CCC(C)c1ccccc1NC(=S)NC(=O)c1ccco1` (stereo not drawn) was tested. Which activity change vs negative control did it give?
A: 82% (inactive)

Q: With `O=C(O)CSCc1c(F)cccc1Cl` as the compound, how does the activity change vs negative control read?
A: -3.5% (active)

Q: Which activity change vs negative control does the source give for `Cc1ccc2[nH]c(=O)c(C(c3nnnn3C3CCCC3)N3CCCc4ccccc43)cc2c1` (stereo not drawn) here?
A: 27.9% (inactive)

Q: How did the activity change vs negative control turn out when `CCCOc1ccc(C(=O)NNC(=S)NC(=O)c2ccccc2)cc1` was run?
A: -1.3% (active)

Q: `CCC1=NN(C(=O)c2ccc(Cl)cc2)C(O)(c2ccc(C)cc2)C1` (stereo not drawn) was tested. Which activity change vs negative control did it give?
A: 11.1% (inactive)

Q: How did the activity change vs negative control turn out when `Fc1ccc(NC(=S)Nc2nccs2)cc1` was run?
A: 16.4% (inactive)

Q: With `CC(C)c1nc2sc3c(=S)nc[nH]c3c2c2c1CCC2` as the compound, how does the activity change vs negative control read?
A: 45.5% (inactive)
